Reference: PubChem BioAssay (NCI)
Compounds without any hit were thinned out: in the full panel of roughly 79,000, 15% have a hit. The source made the active and inactive calls. No stated cut-off is given here; in the data, active means growth inhibition above about 70%; inactive means the rest.

Assays:
[1] = NCI Yeast Anticancer Drug Screen. Data for the rad52 strain (AID 147);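 further: 0% = growth of vehicle-treated control cultures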; conditions: S. cerevisiae rad52 mutant growth inhibition, stronger effect = higher value
Method in brief: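 Yeast strain carrying a DNA damage repair alteration was exposed to test compounds. Growth inhibition was measured relative to vehicle-treated controls.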

[2] = NCI Yeast Anticancer Drug Screen. Data for the wt1 strain (AID 149);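 further: 0% = growth of vehicle-treated wt1 cultures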; conditions: S. cerevisiae wt1 strain (SPY 50644) growth inhibition, stronger effect = higher value
Method in brief: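 Compounds are added to wt1 yeast cultures. Growth is then measured. Inhibition is expressed relative to vehicle-treated controls.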

[3] = NCI Yeast Anticancer Drug Screen. Data for the rad50EPP+ strain (AID 151);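 further: 0% = growth of vehicle-treated control cultures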; conditions: S. cerevisiae rad50 mutant strain, stronger effect = higher value
Method in brief: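 Yeast strain carrying rad50 alteration (rad50EPP+) exposed to compounds; growth inhibition measured relative to vehicle-treated controls.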

[4] = NCI Yeast Anticancer Drug Screen. Data for the mgt1 strain (AID 153); conditions: S. cerevisiae mgt1 mutant growth inhibition, stronger effect = higher value
Method in brief: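 Yeast mgt1 strain (DNA repair/cell-cycle alteration panel) exposed to compounds; growth inhibition measured relative to vehicle-treated controls.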

[5] = NCI Yeast Anticancer Drug Screen. Data for the rad50 strain (AID 155);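 further: 0% = growth of vehicle-only cultures of the same strain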; conditions: S. cerevisiae rad50 strain growth inhibition, stronger effect = higher value
Method in brief: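 Inhibition values express reduced yeast growth in compound-treated cultures relative to vehicle-treated controls.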

[6] = NCI Yeast Anticancer Drug Screen. Data for the mec2-1 strain (AID 157); conditions: S. cerevisiae mec2-1 strain, stronger effect = higher value
Method in brief: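 mec2-1 yeast strain, carrying an alteration in DNA damage repair or cell cycle control, was exposed to compounds; growth inhibition was measured relative to vehicle-treated controls.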

[7] = NCI Yeast Anticancer Drug Screen. Data for the rad14 strain (AID 159);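 further: 0% = growth of vehicle-treated control cultures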; conditions: S. cerevisiae rad14 strain growth inhibition, stronger effect = higher value
Method in brief: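 A mutant yeast strain defective in DNA damage repair is treated with compound; inhibition of its growth is scored against untreated, vehicle-exposed cultures.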

[8] = NCI Yeast Anticancer Drug Screen. Data for the sgs1 mgt1 strain (AID 161);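 further: 0% = growth of cultures given vehicle only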; conditions: S. cerevisiae sgs1 mgt1 strain, stronger effect = higher value
Method in brief: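 Compounds are added to genetically altered yeast, and growth is compared with cultures given vehicle alone to give percent inhibition.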

[9] = NCI Yeast Anticancer Drug Screen. Data for the CLN2oe strain (AID 163);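 further: 0% = growth of vehicle-only control cultures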; conditions: S. cerevisiae CLN2oe strain, stronger effect = higher value
Method in brief: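 Yeast cells carrying a defined cell-cycle control alteration were exposed to test compounds. Growth inhibition was scored against vehicle-treated control cultures.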

[10] = NCI Yeast Anticancer Drug Screen. Data for the cln2 rad14 strain (AID 165);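 further: 0% = growth equal to vehicle treated cultures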; conditions: S. cerevisiae cln2 rad14 strain, stronger effect = higher value
Method in brief: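 Yeast carrying cln2 and rad14 alterations (cell cycle control and DNA damage repair) were exposed to compounds. Growth inhibition was measured against vehicle-treated controls.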

[11] = NCI Yeast Anticancer Drug Screen. Data for the bub3 strain (AID 167); conditions: S. cerevisiae bub3 mutant strain, stronger effect = higher value
Method in brief: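 Steps: expose the mutant yeast strain to compound; grow alongside vehicle-treated cultures; measure growth; express inhibition against the vehicle cultures.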

[12] = NCI Yeast Anticancer Drug Screen. Data for the wt2 strain (AID 169);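 further: 0% = growth of vehicle-treated yeast cultures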; conditions: S. cerevisiae wt2 strain growth inhibition, stronger effect = higher value
Method in brief: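 Yeast cells were exposed to test compounds, and growth inhibition was measured relative to vehicle-treated controls.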

[13] = NCI Yeast Anticancer Drug Screen. Data for the mlh1 strain (AID 171);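 further: 0% = growth of vehicle-treated control cultures of the same strain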; conditions: S. cerevisiae mlh1 strain growth inhibition, stronger effect = higher value
Method in brief: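 Yeast carrying a defined genetic alteration in DNA damage repair or cell cycle control were exposed to test compounds. Growth inhibition was measured relative to vehicle-treated controls.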

[14] = NCI Yeast Anticancer Drug Screen. Data for the sgs1 strain (AID 173);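 further: 0% = growth of vehicle-only control cultures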; conditions: S. cerevisiae sgs1 mutant, stronger effect = higher value
Method in brief: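 Yeast mutant strains carrying defined defects in DNA damage repair or cell cycle control were exposed to test compounds. Growth inhibition was scored against vehicle-treated controls.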

[15] = NCI Yeast Anticancer Drug Screen. Data for the mlh1 rad18 strain (AID 175); conditions: S. cerevisiae mlh1 rad18 strain growth inhibition, stronger effect = higher value
Method in brief: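 Growth inhibition of the yeast strain was measured after compound exposure and expressed relative to vehicle-treated controls. The strain carries defined defects in DNA damage repair.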

[16] = NCI Yeast Anticancer Drug Screen. Data for the rad18 strain (AID 177); conditions: S. cerevisiae rad18 mutant growth inhibition, stronger effect = higher value
Method in brief: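 Yeast carrying a defined DNA damage repair alteration were exposed to compounds. Growth inhibition was expressed relative to vehicle-treated controls.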

[17] = at 5.0 µM (retest, dose inferred, filed as 0.5)
[18] = at 50.0 µM (retest, dose inferred, filed as 5.0)

Measured: growth inhibition

COC(=O)CC1CCc2c(ccc3ccccc23)C1(C)C(=O)OC (stereo not drawn)
inactive: [1]; at 1.2 µM -1% | [1]; at 3.7 µM 2% | [1]; at 11.0 µM 14% | [1]; at 33.0 µM 5% | [1]; at 100.0 µM 32% | [2]; at 1.2 µM -2% | [2]; at 3.7 µM -4% | [2]; at 11.0 µM 7% | [2]; at 33.0 µM -10% | [2]; at 100.0 µM -1% | [3]; at 1.2 µM 5% | [3]; at 3.7 µM 16% | [3]; at 11.0 µM 16% | [3]; at 33.0 µM 48% | [3]; at 100.0 µM 45% | [4]; at 1.2 µM -3% | [4]; at 3.7 µM 0% | [4]; at 11.0 µM -2% | [4]; at 33.0 µM 17% | [4]; at 100.0 µM 53% | [5]; at 1.2 µM 1% | [5]; at 3.7 µM 2% | [5]; [17] -5% | [5]; at 11.0 µM 10% | [5]; at 33.0 µM 15% | [5]; [18] 21% | [5]; at 50.0 µM 15.3% | [5]; at 100.0 µM 37% | [6]; at 1.2 µM -3% | [6]; at 3.7 µM -2% | [6]; [17] -5% | [6]; at 11.0 µM -2% | [6]; at 33.0 µM -7% | [6]; [18] 28% | [6]; at 50.0 µM -1.05% | [6]; at 100.0 µM 6% | [7]; at 1.2 µM -2% | [7]; at 3.7 µM 1% | [7]; at 11.0 µM 2% | [7]; at 33.0 µM -5% | [7]; at 100.0 µM 10% | [8]; [17] -2% | [8]; at 50.0 µM 66% | [9]; at 1.2 µM -4% | [9]; at 3.7 µM -5% | [9]; at 11.0 µM -11% | [9]; at 33.0 µM -21% | [9]; at 100.0 µM 0% | [10]; [17] -3% | [10]; [18] 11% | [10]; at 50.0 µM 1.4% | [11]; at 1.2 µM 3% | [11]; at 3.7 µM 2% | [11]; [17] 2% | [11]; at 11.0 µM 6% | [11]; at 33.0 µM 46% | [11]; at 50.0 µM 63.5% | [12]; at 1.2 µM 1% | [12]; at 3.7 µM -8% | [12]; at 11.0 µM -1% | [12]; at 33.0 µM -5% | [12]; at 100.0 µM 12% | [13]; at 1.2 µM -5% | [13]; at 3.7 µM -2% | [13]; at 11.0 µM 0% | [13]; at 33.0 µM 14% | [13]; at 100.0 µM 57% | [14]; at 1.2 µM -24% | [14]; at 3.7 µM -30% | [14]; at 11.0 µM -18% | [14]; at 33.0 µM 13% | [15]; [17] -3% | [15]; [18] 54% | [15]; at 50.0 µM 27.6% | [16]; at 1.2 µM -10% | [16]; at 3.7 µM -4% | [16]; at 11.0 µM -2% | [16]; at 33.0 µM -3% | [16]; at 100.0 µM 20%
active: [8]; [18] 80% | [11]; [18] 75% | [11]; at 100.0 µM 71% | [14]; at 100.0 µM 79%
